# Experimental data reported in PubChem BioAssay AID1159580 (chemical genetic matrix, 2015).
# The campaign covered roughly 5,500 compounds. About 2,000 (36%) were called active. Roughly 18% stayed inconclusive and do not appear here. Some of the results follow. Unmarked numbers belong to inactive results. No stated cut-off is given here; in the data, active means normalized growth mostly below about 0.91 (no sharp cut-off); inconclusive means no clear call, values can overlap the other calls; inactive means mostly above about 0.92.
# Assay: chemical genetic growth profiling, strain panel (AID 1159580);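 further: tested at 20 µM; growth read once vehicle control cultures reached saturation at 30 °C; 1 = growth at the plate median or of vehicle wells; lower values mean less growth of the strain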
# Settings: growth OD
structure (smiles),measurement,setting,value
CCCN(CCC)S(=O)(=O)c1ccc(C(=O)NCC(=O)O)cc1,normalized growth,"S. cerevisiae deletion strains, locus YAL013W, strain DEP1, hits give low values",1.01
same,normalized growth,"S. cerevisiae deletion strains, locus YBR229C, strain ROT2, hits give low values",1
same,normalized growth,"S. cerevisiae deletion strains, locus YDL101C, strain DUN1, hits give low values",1
same,normalized growth,"S. cerevisiae deletion strains, locus YDL134C, strain PPH21, hits give low values",0.996
same,normalized growth,"S. cerevisiae deletion strains, locus YDR150W, strain NUM1, hits give low values",0.907
same,normalized growth,"S. cerevisiae deletion strains, locus YEL061C, strain CIN8, hits give low values",1.02
same,normalized growth,"S. cerevisiae deletion strains, locus YGR078C, strain PAC10, hits give low values",0.998
same,normalized growth,"S. cerevisiae deletion strains, locus YHR030C, strain SLT2, hits give low values",1.03
same,normalized growth,"S. cerevisiae deletion strains, locus YHR087W, strain rtc3, hits give low values",1.02
same,normalized growth,"S. cerevisiae deletion strains, locus YJR043C, strain POL32, hits give low values",0.996
same,normalized growth,"S. cerevisiae deletion strains, locus YJR075W, strain HOC1, hits give low values",1.02
same,normalized growth,"S. cerevisiae deletion strains, locus YKL190W, strain CNB1, hits give low values",0.996
same,normalized growth,"S. cerevisiae deletion strains, locus YLR039C, strain RIC1, hits give low values",0.993
same,normalized growth,"S. cerevisiae deletion strains, locus YLR058C, strain SHM2 (second series), hits give low values",1.01
same,normalized growth,"S. cerevisiae deletion strains, locus YLR085C, strain ARP6, hits give low values",0.984
same,normalized growth,"S. cerevisiae deletion strains, locus YLR262C, strain YPT6, hits give low values",1.01
same,normalized growth,"S. cerevisiae deletion strains, locus YML094W, strain GIM5, hits give low values",1
same,normalized growth,"S. cerevisiae deletion strains, locus YMR219W, strain ESC1, hits give low values",1
same,normalized growth,"S. cerevisiae deletion strains, locus YMR263W, strain SAP30, hits give low values",0.989
same,normalized growth,"S. cerevisiae deletion strains, locus YNL153C, strain GIM3, hits give low values",1
same,normalized growth,"S. cerevisiae deletion strains, locus YNL298W, strain CLA4 (second series), hits give low values",1.02
same,normalized growth,"S. cerevisiae deletion strains, locus YNL322C, strain KRE1, hits give low values",1.01
same,normalized growth,"S. cerevisiae deletion strains, locus YNR030W, strain Alg12, hits give low values",1.01
same,normalized growth,"S. cerevisiae deletion strains, locus YPL055C, strain LGE1, hits give low values",1.02
same,normalized growth,"S. cerevisiae deletion strains, locus YPL241C, strain CIN2, hits give low values",1
same,normalized growth,"S. cerevisiae deletion strains, locus YPR135W, strain CTF4, hits give low values",1.01
same,normalized growth,"S. cerevisiae strains, strain wild type, hits give low values",1.01
CC12CCCCC1(Br)[N+](=O)N2[O-] (stereo not drawn),normalized growth,"S. cerevisiae deletion strains, locus YAL021C, strain ccr4, hits give low values",0.951
same,normalized growth,"S. cerevisiae deletion strains, locus YAL026C, strain drs2, hits give low values",0.899 (active)
same,normalized growth,"S. cerevisiae deletion strains, locus YAL030W, strain snc1, hits give low values",0.997
same,normalized growth,"S. cerevisiae deletion strains, locus YBL061C, strain skt5, hits give low values",0.978
same,normalized growth,"S. cerevisiae deletion strains, locus YBR009C, strain hhf1, hits give low values",0.939
same,normalized growth,"S. cerevisiae deletion strains, locus YBR023C, strain chs3, hits give low values",0.976
same,normalized growth,"S. cerevisiae deletion strains, locus YBR171W, strain sec66, hits give low values",0.964
same,normalized growth,"S. cerevisiae deletion strains, locus YBR231C, strain swc5, hits give low values",0.992
same,normalized growth,"S. cerevisiae deletion strains, locus YBR279W, strain paf1, hits give low values",0.972
same,normalized growth,"S. cerevisiae deletion strains, locus YCL011C, strain gbp2, hits give low values",0.943
same,normalized growth,"S. cerevisiae deletion strains, locus YCL016C, strain dcc1, hits give low values",0.951
same,normalized growth,"S. cerevisiae deletion strains, locus YCL069W, strain vba3, hits give low values",0.986
same,normalized growth,"S. cerevisiae deletion strains, locus YCR088W, strain abp1, hits give low values",0.983
same,normalized growth,"S. cerevisiae deletion strains, locus YDL005C, strain med2, hits give low values",0.969
same,normalized growth,"S. cerevisiae deletion strains, locus YDL040C, strain nat1, hits give low values",0.991
same,normalized growth,"S. cerevisiae deletion strains, locus YDR001C, strain nth1, hits give low values",1.01
same,normalized growth,"S. cerevisiae deletion strains, locus YDR069C, strain doa4, hits give low values",0.91
same,normalized growth,"S. cerevisiae deletion strains, locus YDR137W, strain rgp1, hits give low values",0.857
same,normalized growth,"S. cerevisiae deletion strains, locus YDR159W, strain sac3, hits give low values",0.995
same,normalized growth,"S. cerevisiae deletion strains, locus YDR195W, strain ref2",1.01
same,normalized growth,"S. cerevisiae deletion strains, locus YDR297W, strain sur2, hits give low values",1
same,normalized growth,"S. cerevisiae deletion strains, locus YDR334W, strain swr1, hits give low values",0.984
same,normalized growth,"S. cerevisiae deletion strains, locus YDR335W, strain msn5, hits give low values",0.974
same,normalized growth,"S. cerevisiae deletion strains, locus YDR392W, strain spt3, hits give low values",0.948
same,normalized growth,"S. cerevisiae deletion strains, locus YEL003W, strain gim4, hits give low values",0.994
same,normalized growth,"S. cerevisiae deletion strains, locus YEL037C, strain rad23, hits give low values",0.998
same,normalized growth,"S. cerevisiae deletion strains, locus YEL061C, strain CIN8 (second series), hits give low values",0.993
same,normalized growth,"S. cerevisiae deletion strains, locus YER015W, strain faa2, hits give low values",0.993
same,normalized growth,"S. cerevisiae deletion strains, locus YER016W, strain bim1, hits give low values",0.999
same,normalized growth,"S. cerevisiae deletion strains, locus YER111C, strain swi4, hits give low values",0.967
same,normalized growth,"S. cerevisiae deletion strains, locus YER155C, strain BEM2 (second series), hits give low values",0.853 (active)
same,normalized growth,"S. cerevisiae deletion strains, locus YFR010W, strain ubp6, hits give low values",0.922
same,normalized growth,"S. cerevisiae deletion strains, locus YGL167C, strain pmr1, hits give low values",0.993
same,normalized growth,"S. cerevisiae deletion strains, locus YGL173C, strain kem1, hits give low values",0.953
same,normalized growth,"S. cerevisiae deletion strains, locus YGL227W, strain vid30, hits give low values",0.992
same,normalized growth,"S. cerevisiae deletion strains, locus YGL240W, strain doc1, hits give low values",0.992
same,normalized growth,"S. cerevisiae deletion strains, locus YGL253W, strain hxk2, hits give low values",0.989
same,normalized growth,"S. cerevisiae deletion strains, locus YHR013C, strain ard1, hits give low values",0.919
same,normalized growth,"S. cerevisiae deletion strains, locus YHR027C, strain rpn1, hits give low values",0.966
same,normalized growth,"S. cerevisiae deletion strains, locus YHR142W, strain chs7, hits give low values",0.942
same,normalized growth,"S. cerevisiae deletion strains, locus YJL092W, strain hpr5, hits give low values",0.989
same,normalized growth,"S. cerevisiae deletion strains, locus YJL095W, strain BCK1 (second series), hits give low values",0.993
same,normalized growth,"S. cerevisiae deletion strains, locus YJL115W, strain asf1, hits give low values",0.987
same,normalized growth,"S. cerevisiae deletion strains, locus YJL129C, strain trk1, hits give low values",0.997
same,normalized growth,"S. cerevisiae deletion strains, locus YJL154C, strain vps35, hits give low values",0.997
same,normalized growth,"S. cerevisiae deletion strains, locus YJL164C, strain tpk1, hits give low values",0.951
same,normalized growth,"S. cerevisiae deletion strains, locus YJL166W, strain qcr8, hits give low values",0.961
same,normalized growth,"S. cerevisiae deletion strains, locus YJL187C, strain SWE1, hits give low values",0.986
same,normalized growth,"S. cerevisiae deletion strains, locus YKL160W, strain elf1, hits give low values",0.944
same,normalized growth,"S. cerevisiae deletion strains, locus YKR026C, strain gcn3, hits give low values",0.985
same,normalized growth,"S. cerevisiae deletion strains, locus YKR091W, strain srl3, hits give low values",0.989
same,normalized growth,"S. cerevisiae deletion strains, locus YLL001W, strain dnm1, hits give low values",0.967
same,normalized growth,"S. cerevisiae deletion strains, locus YLL026W, hits give low values",0.991
same,normalized growth,"S. cerevisiae deletion strains, locus YLL041C, strain sdh2, hits give low values",0.999
same,normalized growth,"S. cerevisiae deletion strains, locus YLR027C, strain aat2, hits give low values",0.954
same,normalized growth,"S. cerevisiae deletion strains, locus YLR221C, strain rsa3, hits give low values",0.927
same,normalized growth,"S. cerevisiae deletion strains, locus YLR258W, strain gsy2, hits give low values",0.967
same,normalized growth,"S. cerevisiae deletion strains, locus YLR262C, strain YPT6 (second series), hits give low values",0.815 (active)
same,normalized growth,"S. cerevisiae deletion strains, locus YLR320W, strain mms22, hits give low values",0.954
same,normalized growth,"S. cerevisiae deletion strains, locus YLR342W, strain FKS1, hits give low values",0.946
same,normalized growth,"S. cerevisiae deletion strains, locus YLR357W, strain rsc2, hits give low values",0.914
same,normalized growth,"S. cerevisiae deletion strains, locus YLR370C, strain arc18, hits give low values",0.966
same,normalized growth,"S. cerevisiae deletion strains, locus YLR384C, strain iki3, hits give low values",0.984
same,normalized growth,"S. cerevisiae deletion strains, locus YML120C, strain ndi1, hits give low values",1
same,normalized growth,"S. cerevisiae deletion strains, locus YMR058W, strain fet3, hits give low values",0.951
same,normalized growth,"S. cerevisiae deletion strains, locus YMR125W, strain sto1, hits give low values",1.02
same,normalized growth,"S. cerevisiae deletion strains, locus YMR129W, hits give low values",0.98
same,normalized growth,"S. cerevisiae deletion strains, locus YMR205C, strain PFK2, hits give low values",0.995
same,normalized growth,"S. cerevisiae deletion strains, locus YMR231W, strain pep5, hits give low values",0.997
same,normalized growth,"S. cerevisiae deletion strains, locus YNL071W, strain lat1, hits give low values",0.946
same,normalized growth,"S. cerevisiae deletion strains, locus YNL209W, strain ssb2, hits give low values",0.963
same,normalized growth,"S. cerevisiae deletion strains, locus YNL248C, strain rpa49, hits give low values",0.954
same,normalized growth,"S. cerevisiae deletion strains, locus YNL322C, strain KRE1 (second series), hits give low values",0.979
same,normalized growth,"S. cerevisiae deletion strains, locus YNR049C, strain mso1, hits give low values",0.999
same,normalized growth,"S. cerevisiae deletion strains, locus YOR001W, strain rrp6, hits give low values",0.958
same,normalized growth,"S. cerevisiae deletion strains, locus YOR070C, strain gyp1, hits give low values",0.994
same,normalized growth,"S. cerevisiae deletion strains, locus YOR080W, strain dia2, hits give low values",1
same,normalized growth,"S. cerevisiae deletion strains, locus YOR083W, strain WHI5, hits give low values",0.895
same,normalized growth,"S. cerevisiae deletion strains, locus YOR106W, strain vam3, hits give low values",0.884
same,normalized growth,"S. cerevisiae deletion strains, locus YOR265W, strain rbl2, hits give low values",0.991
same,normalized growth,"S. cerevisiae deletion strains, locus YOR270C, strain vph1, hits give low values",0.81
same,normalized growth,"S. cerevisiae deletion strains, locus YOR290C, strain snf2, hits give low values",0.976
same,normalized growth,"S. cerevisiae deletion strains, locus YPL051W, strain arl3, hits give low values",0.936
same,normalized growth,"S. cerevisiae deletion strains, locus YPL078C, strain atp4, hits give low values",0.967
same,normalized growth,"S. cerevisiae deletion strains, locus YPL106C, strain sse1, hits give low values",0.941
same,normalized growth,"S. cerevisiae deletion strains, locus YPL240C, strain hsp82, hits give low values",0.978
